Test results as given in PubChem BioAssay AID1159580 (chemical genetic matrix, 2015).
Hit rate of the full screen: of about 5,500 compounds, about 2,000 (36%) were called active. Not shown: some 18% with an inconclusive outcome. Cut-off read from the data, not from the text of the source: active = normalized growth mostly below about 0.91 (no sharp cut-off); inconclusive = no clear call, values can overlap the other calls; inactive = mostly above about 0.92. The list shows a part of the results.

Assay: chemical genetic growth profiling, strain panel (AID 1159580);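 note: tested at 20 µM; growth read once vehicle control cultures reached saturation at 30 °C; 1 = growth at the plate median or of vehicle wells; lower values mean less growth of the strain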
Conditions: growth OD

Measured: normalized growth

CC(=O)Oc1ccc2c(c1)CCC1C2CC[C@]2(C)C(=O)CCC12 (stereo not given in full)
active: S. cerevisiae deletion strains, locus YLR262C, strain YPT6 (second series), stronger effect = lower value 0.689 | S. cerevisiae deletion strains, locus YOR184W, strain ser1, stronger effect = lower value 0.86
inactive: S. cerevisiae deletion strains, locus YJR043C, strain POL32, stronger effect = lower value 0.982 | S. cerevisiae deletion strains, locus YJR066W, strain TOR1, stronger effect = lower value 0.895 | S. cerevisiae deletion strains, locus YKL009W, strain mrt4, stronger effect = lower value 0.972 | S. cerevisiae deletion strains, locus YKL068W, stronger effect = lower value 1.02 | S. cerevisiae deletion strains, locus YKL085W, strain MDH1 (second series), stronger effect = lower value 1 | S. cerevisiae deletion strains, locus YKL085W, strain MDH1, stronger effect = lower value 1 | S. cerevisiae deletion strains, locus YKL160W, strain elf1, stronger effect = lower value 0.986 | S. cerevisiae deletion strains, locus YKL190W, strain CNB1, stronger effect = lower value 1 | S. cerevisiae deletion strains, locus YKR001C, strain vps1, stronger effect = lower value 1.01 | S. cerevisiae deletion strains, locus YKR026C, strain gcn3, stronger effect = lower value 0.984 | S. cerevisiae deletion strains, locus YKR091W, strain srl3, stronger effect = lower value 0.985 | S. cerevisiae deletion strains, locus YLL001W, strain dnm1, stronger effect = lower value 0.964 | S. cerevisiae deletion strains, locus YLL026W, stronger effect = lower value 0.988 | S. cerevisiae deletion strains, locus YLL041C, strain sdh2, stronger effect = lower value 0.983 | S. cerevisiae deletion strains, locus YLR027C, strain aat2, stronger effect = lower value 0.983 | S. cerevisiae deletion strains, locus YLR039C, strain RIC1, stronger effect = lower value 0.725 | S. cerevisiae deletion strains, locus YLR058C, strain SHM2, stronger effect = lower value 0.987 | S. cerevisiae deletion strains, locus YLR102C, strain apc9, stronger effect = lower value 1.02 | S. cerevisiae deletion strains, locus YLR113W, strain HOG1, stronger effect = lower value 0.991 | S. cerevisiae deletion strains, locus YLR221C, strain rsa3, stronger effect = lower value 0.991 | S. cerevisiae deletion strains, locus YLR258W, strain gsy2, stronger effect = lower value 0.985 | S. cerevisiae deletion strains, locus YLR262C, strain YPT6, stronger effect = lower value 0.623 | S. cerevisiae deletion strains, locus YLR268W, strain sec22, stronger effect = lower value 1.01 | S. cerevisiae deletion strains, locus YLR320W, strain mms22, stronger effect = lower value 0.983 | S. cerevisiae deletion strains, locus YLR330W, strain CHS5, stronger effect = lower value 1 | S. cerevisiae deletion strains, locus YLR342W, strain FKS1 (second series), stronger effect = lower value 0.959 | S. cerevisiae deletion strains, locus YLR342W, strain FKS1, stronger effect = lower value 0.965 | S. cerevisiae deletion strains, locus YLR357W, strain rsc2, stronger effect = lower value 0.981 | S. cerevisiae deletion strains, locus YLR370C, strain arc18, stronger effect = lower value 0.975 | S. cerevisiae deletion strains, locus YLR371W, strain rom2, stronger effect = lower value 1.02 | S. cerevisiae deletion strains, locus YLR384C, strain iki3, stronger effect = lower value 0.961 | S. cerevisiae deletion strains, locus YLR418C, strain cdc73, stronger effect = lower value 0.966 | S. cerevisiae deletion strains, locus YML016C, strain PPZ1, stronger effect = lower value 1 | S. cerevisiae deletion strains, locus YML032C, strain rad52, stronger effect = lower value 0.997 | S. cerevisiae deletion strains, locus YML120C, strain ndi1, stronger effect = lower value 0.986 | S. cerevisiae deletion strains, locus YML124C, strain tub3, stronger effect = lower value 1.02 | S. cerevisiae deletion strains, locus YMR058W, strain fet3, stronger effect = lower value 0.96 | S. cerevisiae deletion strains, locus YMR078C, strain ctf18, stronger effect = lower value 0.999 | S. cerevisiae deletion strains, locus YMR125W, strain sto1, stronger effect = lower value 0.992 | S. cerevisiae deletion strains, locus YMR129W, stronger effect = lower value 0.987 | S. cerevisiae deletion strains, locus YMR205C, strain PFK2, stronger effect = lower value 0.947 | S. cerevisiae deletion strains, locus YMR223W, strain ubp8, stronger effect = lower value 0.996 | S. cerevisiae deletion strains, locus YMR231W, strain pep5, stronger effect = lower value 0.964 | S. cerevisiae deletion strains, locus YMR307W, strain GAS1, stronger effect = lower value 1.07 | S. cerevisiae deletion strains, locus YNL067W, strain RPL9B, stronger effect = lower value 0.956 | S. cerevisiae deletion strains, locus YNL071W, strain lat1, stronger effect = lower value 0.994 | S. cerevisiae deletion strains, locus YNL128W, strain TEP1, stronger effect = lower value 1.02 | S. cerevisiae deletion strains, locus YNL183C, strain NPR1, stronger effect = lower value 0.894 | S. cerevisiae deletion strains, locus YNL209W, strain ssb2, stronger effect = lower value 0.982 | S. cerevisiae deletion strains, locus YNL233W, strain BNI4, stronger effect = lower value 0.949 | S. cerevisiae deletion strains, locus YNL248C, strain rpa49, stronger effect = lower value 1 | S. cerevisiae deletion strains, locus YNL250W, strain rad50, stronger effect = lower value 1.01 | S. cerevisiae deletion strains, locus YNL271C, strain bni1, stronger effect = lower value 1.02 | S. cerevisiae deletion strains, locus YNL298W, strain CLA4, stronger effect = lower value 0.962 | S. cerevisiae deletion strains, locus YNL307C, strain MCK1, stronger effect = lower value 1.01 | S. cerevisiae deletion strains, locus YNL322C, strain KRE1 (second series), stronger effect = lower value 0.967 | S. cerevisiae deletion strains, locus YNL322C, strain KRE1, stronger effect = lower value 1 | S. cerevisiae deletion strains, locus YNR049C, strain mso1, stronger effect = lower value 0.992 | S. cerevisiae deletion strains, locus YNR052C, strain pop2, stronger effect = lower value 0.996 | S. cerevisiae deletion strains, locus YOL006C, strain TOP1, stronger effect = lower value 0.719 | S. cerevisiae deletion strains, locus YOL012C, strain htz1 1.64 | S. cerevisiae deletion strains, locus YOL147C, strain pex11, stronger effect = lower value 1.01 | S. cerevisiae deletion strains, locus YOR001W, strain rrp6, stronger effect = lower value 0.972 | S. cerevisiae deletion strains, locus YOR061W, strain CKA2, stronger effect = lower value 1 | S. cerevisiae deletion strains, locus YOR069W, strain VPS5, stronger effect = lower value 1.01 | S. cerevisiae deletion strains, locus YOR070C, strain gyp1, stronger effect = lower value 0.988 | S. cerevisiae deletion strains, locus YOR080W, strain dia2, stronger effect = lower value 0.983 | S. cerevisiae deletion strains, locus YOR083W, strain WHI5, stronger effect = lower value 0.976 | S. cerevisiae deletion strains, locus YOR106W, strain vam3, stronger effect = lower value 0.968 | S. cerevisiae deletion strains, locus YOR136W, strain idh2, stronger effect = lower value 1.01 | S. cerevisiae deletion strains, locus YOR144C, strain elg1, stronger effect = lower value 1.01 | S. cerevisiae deletion strains, locus YOR231W, strain MKK1, stronger effect = lower value 0.928 | S. cerevisiae deletion strains, locus YOR265W, strain rbl2, stronger effect = lower value 0.989 | S. cerevisiae deletion strains, locus YOR270C, strain vph1, stronger effect = lower value 0.975 | S. cerevisiae deletion strains, locus YOR290C, strain snf2, stronger effect = lower value 0.998 | S. cerevisiae deletion strains, locus YOR316C, strain cot1, stronger effect = lower value 1.03 | S. cerevisiae deletion strains, locus YPL051W, strain arl3, stronger effect = lower value 0.979 | S. cerevisiae deletion strains, locus YPL078C, strain atp4, stronger effect = lower value 0.959 | S. cerevisiae deletion strains, locus YPL106C, strain sse1, stronger effect = lower value 1.02 | S. cerevisiae deletion strains, locus YPL240C, strain hsp82, stronger effect = lower value 0.969 | S. cerevisiae deletion strains, locus YPL241C, strain CIN2, stronger effect = lower value 1.01 | S. cerevisiae deletion strains, locus YPL256C, strain CLN2, stronger effect = lower value 0.945 | S. cerevisiae deletion strains, locus YPR119W, strain clb2, stronger effect = lower value 1.01 | S. cerevisiae deletion strains, locus YPR141C, strain kar3, stronger effect = lower value 1.02 | S. cerevisiae deletion strains, locus YPR163C, strain tif3, stronger effect = lower value 1.03 | S. cerevisiae deletion strains, locus YPR167C, strain met16, stronger effect = lower value 1.02 | S. cerevisiae deletion strains, strain wtn01, stronger effect = lower value 0.997 | S. cerevisiae strains, strain wild type, stronger effect = lower value 0.993
